A selection: hits, their analogues and other compounds. The true share with any hit is near 3.6%.
TDP-43 yeast inh: inhibitors of TDP-43 toxicity in yeast; 410,000 compounds, 1.8% hits; Potency, µM (doses to about 46.1 µM), without a hit: at the highest dose growth rescue (activation), hits mostly activators; TDP-43 expressing yeast growth rescue, BacTiter-Glo, 24 h; further: % of control where 0% means no effect; nearly all actives have a fitted effect of over 50% in size
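Cell-based yeast growth screen: TDP-43 expression induced in galactose, inoculum OD600=0.02 after raffinose pregrowth to mid-log. Read-out BacTiter-Glo luminescence at 24 hr, 30 deg C; inhibition of toxicity seen as signal increase.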
Abeta rescue: restores growth of yeast expressing A-beta42 peptide; yeast expressing A-beta42, growth rescue, OD600, 48 h; response scale: 0% DMSO, 100% iron-clioquinol control; Potency, µM (series often up to 46.1 µM), actives largely listed as activators; 410,000 compounds, 0.063% hits; AID 1347071; further: nearly all actives have a fitted effect of over 55% in size
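Yeast growth medium received pinned compounds, then yeast cells expressing toxic A-beta were added; plates incubated at 30 C for 48 hr. Growth read as absorbance at 600 nm, normalized to DMSO and equimolar FeCl3 plus clioquinol controls.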
Mm-Cpn inhibitor: M. maripaludis TRiC chaperonin inhibition | AID 504842 | purified Mm-Cpn ATPase, ADP Transcreener TR-FRET | Potency, µM (titrated, usually from 76.9 µM), inactives show top-dose activity, negative = inhibition, actives largely listed as inhibitors | 330,000 compounds, 0.031% hits; further: on the % scale 0 is the no-effect control and ±100 the full control effect; nearly all actives have a fitted effect of over 80% in size
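TR-FRET (320 nm excitation; 590 and 665 nm emission) reports ADP made from 10 uM ATP by 25 nM enzyme; compounds were preincubated 10 min, reaction run 30 min, both at 37°C.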
aSyn yeast inh: inhibitors of alpha-synuclein toxicity in yeast; 370,000 compounds, 0.14% hits; Potency, µM (top dose mostly 46.1 µM), without a hit: top-dose growth rescue (activation), hits mostly activators; AID 652106; Yeast expressing alpha-synuclein, growth rescue, BacTiter-Glo, 24 h; further: % of control where 0% means no effect; nearly all actives have a fitted effect of over 65% in size
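Galactose-induced alpha-syn yeast (OD600=0.02, raffinose-pregrown) + pinned cpd, 24 hr, 30 deg C; growth by BacTiter-Glo luminescence. Growth restoration scores as activation.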
FUS suppressor: FUS proteinopathy suppression in yeast; 390,000 compounds, 0.24% hits; Potency, µM (top dose mostly 76.6 µM), usual class: activators; S. cerevisiae FUS-expressing, growth rescue, OD600, 24 h; AID 1347120;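 further: plate controls were DMSO vehicle for no effect and reference control for full effect; nearly all actives have a fitted effect of over 55% in size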
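Quantitative HTS measuring growth restoration of FUS-toxic yeast. Galactose-induced cells (OD 0.005) were exposed 24hr at 30C to compounds at several concentrations, then absorbance at 600 nm was recorded.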
ClpP mod: qHTS Assay for Activators of ClpP; purified B. subtilis ClpP, FRET peptide cleavage, 20 min; Potency, µM (top dose mostly 57.5 µM), inactives show top-dose activity change, negative = active; 340,000 compounds, 1.9% hits; active means well fitted falling curve with a large enough effect; inconclusive means small, poorly fitted or top-dose-only effect; inactive means no such curve, though single readings can be large or run the other way; further: the source files actives as falling curves though it sought activators and does not explain the sign; nearly all actives have a fitted effect of over 65% in size
Target sequence (P80244 whole entry, looked up): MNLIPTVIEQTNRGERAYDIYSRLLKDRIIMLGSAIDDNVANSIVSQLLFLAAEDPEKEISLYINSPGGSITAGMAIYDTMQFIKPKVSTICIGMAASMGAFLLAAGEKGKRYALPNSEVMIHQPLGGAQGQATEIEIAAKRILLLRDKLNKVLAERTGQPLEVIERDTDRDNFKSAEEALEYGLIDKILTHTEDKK
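Purified B. subtilis ClpP, 10 microg/mL final in Tris/HCl pH8 with KCl, BSA, glycerol and Tween-20, cleaved an Abz/nitrotyrosine-quenched decapeptide. Fluorescence (ex 320, em 430) was read at 0 and 20 min at room temperature. Delta was normalized to 5.8 microM ADEP and DMSO/no-enzyme controls.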
* marks the source's active call; other numbers are inactive results; i = inactive; ? = inconclusive; nt = not tested or not shown. Unless noted, the call rests on the fitted dose curve; in most records, active means well fitted curve in the direction sought with a large enough effect; inconclusive means small, poorly fitted or top-dose-only effect, or another doubt; inactive means no such curve, though single readings can be large; an effect the other way counts as inactive or inconclusive. Potency means the concentration at half of the fitted maximal effect.

SMILES	TDP-43 yeast inh	Abeta rescue	Mm-Cpn inhibitor	aSyn yeast inh	FUS suppressor	ClpP mod
COC(=O)Cn1c(=NC(=O)c2nc3ccccc3s2)sc2cc(S(N)(=O)=O)ccc21	7%	i	-3%	-12%	i	22µM*
CCOC(=O)CSc1ccc(-c2nc3ccccc3[nH]2)cn1	0%	i	0%	-11%	i	32µM*
NNC(=S)Nc1ccc(Cl)cc1	6%	?	2%	-20%	i	-1%
COc1ccc(-c2csc(Nc3ncccc3C)n2)cc1OC	14µM*	i	-6%	-30%	i	2%
COCC(=O)Nc1cccc(-c2nc3cccnc3s2)c1	12%	i	nt	nt	i	5%
COc1ccc(Cl)cc1NC(=O)N1CCN(c2ccccc2OC)CC1	11µM*	i	0%	13%	?	1%
CN(c1ccc(C(=O)NCCSC(C)(C)C)cc1)S(C)(=O)=O	4%	i	1%	-1%	i	10µM*
CC(=O)Nc1ccc(C(=O)O)cc1	12%	i	0%	-3%	i	2%
COc1ccccc1CNC(=O)c1ccc(-c2nc(CS(=O)(=O)c3ccc(C)cc3)c(C)o2)cc1	8%	i	nt	nt	i	4%
COC(=O)c1cc(C(=O)OC)n(Cc2ccc(F)cc2)c1C	23%	i	1%	-1%	i	nt
COc1cc(NC(=O)C(NC(=O)C2CCC(C)CC2)C(C)C)cc(OC)c1OC (stereo not given)	20%	i	nt	nt	i	2%
Cc1c(C#N)c2ncn(CCCN(C)C)c(=O)c2n1-c1ccccc1	6%	i	0%	0%	i	-1%
COc1ccc(OC)c(Nc2nc(-c3sc(C)nc3C)cs2)c1	22µM*	i	-5%	8%	i	-6%
COc1ccc2oc(C)c(C(=O)c3ccc([N+](=O)[O-])cc3)c2c1	22µM*	i	0%	8%	nt	-20%
O=C(CSc1nc2nc(-c3cccs3)cc(C(F)(F)F)c2c(=O)[nH]1)C(F)(F)F	12%	i	-9%	5%	i	4%
CCN(c1cccc(C)c1)S(=O)(=O)c1ccc(N2CCCCS2(=O)=O)cc1	1%	i	nt	nt	?	-2%
Cc1c(C(=O)NCc2ccccc2Cl)sc2nc(-c3ccc(F)cc3)cn12	19%	i	nt	nt	i	-6%
O=c1c(-c2cc(-c3ccccc3)nc3c2COc2ccccc2-3)coc2ccc(Cl)cc12	9%	i	nt	nt	i	-3%
Cc1noc(/C=C/c2cccs2)c1S(=O)(=O)N1CCC(C(=O)Nc2ccc(F)c(Cl)c2)CC1	11%	i	nt	nt	i	-10%
Cc1ccc(C2C3=C(CCCC3=O)Nc3nc(SCC(=O)NCc4ccco4)[nH]c(=O)c32)cc1 (stereo not given)	5%	i	-1%	9%	nt	20µM*
CCc1ccccc1NC(=O)N1CCOc2ccccc21	?	i	nt	nt	i	0%
CC[N+]1(CC(=O)c2ccc(Br)cc2)CCCCC1	nt	nt	nt	nt	nt	1%
COc1ccccc1NS(=O)(=O)c1cc(NC(=O)Nc2ccccc2)ccc1N1CCCCC1	8%	i	-18%	2%	i	25µM*
Cc1cc(=O)oc2c(C)c(OCC(=O)N(C)C)ccc12	3%	i	0%	1%	i	16µM*
COC(CNC(=O)c1c[nH]c2ccc(S(=O)(=O)N3CCOCC3)cc2c1=O)OC	-1%	i	1%	-6%	i	4%

Screens as filed in PubChem.
